Source: PubChem BioAssay (NCI)
The panel holds about 83,000 compounds, 20% with a hit somewhere; the sample as a whole holds those more often.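 How to read the values: 0–100, growth inhibition (40 = 60% inhibited); 0, no net growth; -100 to 0, cell death (-40 = 40% of starting cells died; -100 = all dead).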 Activity calls are given as the source filed them. How the source made its calls: active means growth percent below 10; inactive means the rest.

test system: MDA-MB-468 breast; experiment: NCI-60 one-dose screen, 48 h (100 = growth as untreated, 0 = no growth, -100 = all killed); details: 10 µM unless noted

Row | SMILES | growth
1 | C(=C1c2ccccc2-c2ccccc21)c1ccncc1 | 0.207% (active)
2 | COc1ccc(CNc2c3ccccc3nc3ccc(OC)cc23)cc1 | -14.7% (active)
3 | NC[C@@H]1CCN(c2cc3c(cc2F)c(=O)n(N)c(=O)n3Cc2ccc(-c3ccccc3)cc2)C1 | 72.6% (inactive)
4 | COc1ccc(C(=NN=C(N)N)c2ccc(OC)cc2)cc1 | -17.7% (active)
5 | FC(F)(F)c1cccc(Nc2nc(-c3ccccc3)nc3ncccc23)c1 | -21.7% (active)
6 | CC(=O)c1ccc(N=C(C#N)C2=C(O)c3ccccc3C2=O)cc1 | 94.5% (inactive)
7 | O=C(CN1CCN(c2cc3c(cc2F)c(=O)c(C(=O)O)cn3C2CC2)CC1)Nc1ccc(C(=O)/C=C/c2ccccc2)cc1 | 33.8% (inactive)
8 | COc1ccc(/C=N/OCC(O)CN2CCC(O)CC2)cc1OC1CCCC1 (stereo not drawn) | 117% (inactive)
9 | C=C[C@@H]1C[C@@H]2Cc3c(C)cc(C)cc3N1O2 | 97.9% (inactive)
10 | Clc1ccc(N/N=c2/oc3ccccc3cc2-c2cc3ccccc3[nH]2)cc1 | 59.8% (inactive)
11 | Cc1cccc2c(=O)c3c(sc12)c(NCc1ccccc1)nc1ccccc13 | -12.7% (active)
12 | O=C1/C(=C/c2ccc(OCCCOc3ccc(Cl)cc3)cc2)N=C2SCCCN12 | 61.2% (inactive)
13 | CCCCCCCCCCCCCCCCCCSC1=CC(=O)C(OC)=C(OC)C1=O | 105% (inactive)
14 | O=C1[C@H]2Cc3c([nH]c4ccccc34)[C@H](c3ccc(Br)cc3)N2C(=O)CN1C1CCN(CC2CCCCC2)CC1 | 80.1% (inactive)
15 | CC1=C(/C=C/C(C)=C/C=C/C(C)=C/CO)C(C)(C)CCC1 | 103% (inactive)
16 | CCOC(=O)c1cc2c(n1Cc1ccccc1OC)-c1oncc1CCC2 | 7.1% (active)
17 | CCOC(=O)Cn1c(C)c(/C=N/NC(=O)c2cc3c(ccc4ccccc43)o2)c2ccccc21 | 16.1% (inactive)
18 | Nc1nc2nnc(-c3ccccc3)c(-c3ccccc3)n2n1 | 99.9% (inactive)
19 | CCOC(=O)/C(=C/c1ccc([N+](=O)[O-])cc1)C(=O)c1ccccc1 | 21.3% (inactive)
20 | N#Cc1c(N)nc2c(nnn2-c2cccc(Br)c2)c1N | 92.9% (inactive)
21 | O=C(Nc1nc(-c2ccccc2)cs1)c1cc(-c2ccc(Br)cc2)nc2ccccc12 | 35.2% (inactive)
22 | COc1ccc(C2c3sc4c(F)cccc4c3Oc3nc[nH]c(=O)c32)cc1 (stereo not drawn) | 54.6% (inactive)
23 | S=c1nn[nH]c2ccccc12 | 117% (inactive)
24 | O=C1/C(=C\c2ccc(Br)cc2)CN(C(=O)c2ccccc2F)C/C1=C\c1ccc(Br)cc1 | -54.1% (active)
25 | CC(C)(C)CC(C)(C)c1ccc(OCCOCC[N+](C)(C)CC(=O)[O-])cc1 | 108% (inactive)
26 | COc1ccc(NC(=O)C2c3ccccc3C(=O)N(CC(C)C)C2c2cccs2)cc1 (stereo not drawn) | 82.3% (inactive)
27 | Cc1ccc(C(=O)NN2C(=O)/C(=C/C=C/c3ccco3)SC2=S)cc1 | 71% (inactive)
28 | O=C1c2cccnc2C(=O)c2c1c(C(=O)OCCN1CCOCC1)c1ccccn21 | -2.61% (active)
